For 66 compounds, activation results are on record in PubChem BioAssay AID574 (The Scripps Research Institute Molecular Screening Center, 2007).

Out of some 65,000 compounds screened, about 450 (0.69%) were called active. The sample holds actives, similar compounds and a random draw of the others, so the mix is not that of the screen.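 Rule for the calls: active = activation above a set limit, the screen-wide mean activation plus 3 SD (cut at about 8.5% in these data); inactive = the rest.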 Where a SMILES comes first, the peptide text is derived from it. The star is where a group is joined. Bz = O=C(c1ccccc1)*

The target in the experiment is 5-hydroxytryptamine receptor 1E (Homo sapiens) (UniProt P28566). Put plainly: 5-HT1E receptor agonists, primary screen, cell-based, HTS (AID 574).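 Note: 100% = positive control agonist at 1 µM giving full maximal response.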 The note with it: CHO 5-HT1E Ga15 NFAT-bla reporter, FRET; at 6 µM; hits give high values; 0% DMSO wells, 100% control agonist wells.
Chain of 5-hydroxytryptamine receptor 1E (Homo sapiens) (P28566 whole entry, looked up): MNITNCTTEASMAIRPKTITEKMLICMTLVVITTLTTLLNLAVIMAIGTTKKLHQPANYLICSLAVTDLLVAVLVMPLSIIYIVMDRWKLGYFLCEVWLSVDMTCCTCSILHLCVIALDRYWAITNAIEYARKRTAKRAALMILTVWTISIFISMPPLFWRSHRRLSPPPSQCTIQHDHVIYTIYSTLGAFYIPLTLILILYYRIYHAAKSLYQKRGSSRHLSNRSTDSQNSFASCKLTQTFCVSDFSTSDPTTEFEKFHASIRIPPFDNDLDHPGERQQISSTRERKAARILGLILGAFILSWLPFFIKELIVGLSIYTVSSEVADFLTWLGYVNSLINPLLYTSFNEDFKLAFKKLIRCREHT
In the case of `Cc1cc(=O)n(C)c(=O)n1CCCNc1ccccc1`, the activation is -0.1% (inactive). For `COC(=O)c1ccc(NC(=O)c2ccco2)cc1` the value was 0.1% (inactive); for `O=C(NC1(C(F)(F)F)N=C2SCCN2C1=O)c1ccco1` (stereo unspecified), -0.1% (inactive). For the compound `Cc1ccnc(SCCn2c(N(C)Cc3ccccc3)nc3c2c(=O)n(C)c(=O)n3C)n1`, the activation was -0.1% (inactive).

On to `Cc1c2cnn(-c3ccccc3)c(=O)c2c(C)n1CCCC(=O)N1CCN(C)CC1`, for which the activation was 1% (inactive). Turning to `CCC(=O)Nc1nc(OC)cc(OC)n1`, the activation was -0.6% (inactive). With `Cn1c(=O)cc(SCC(=O)N2CCCC2)c2cc(Cl)ccc21`, the activation was -0.2% (inactive). As for `CCN(Cc1ccccc1)C(=O)CSc1nc(C)cc2c1C(=O)OC2`, the activation is -0.3% (inactive). Turning to `C=CCn1c(N)c(S(=O)(=O)c2cccs2)c2nc3ccccc3nc21`, the activation was 0.2% (inactive). The figure for `O=C(Nc1ccccc1C(=O)N1CCOCC1)C1CCC(=O)N1C1CCCC1` (stereo unspecified) is 0.6% (inactive); for `Cc1cn(COC/C=C/c2ccccc2)c(=O)[nH]c1=O` it is 0.2% (inactive). Turning to `NC(CSC12CC3CC(CC(C3)C1)C2)C(=O)O` (stereo unspecified), the activation is 0.4% (inactive).

On to `COCCNC(=O)Cn1cc2c(n1)CCCCC2`, for which the activation is -0.1% (inactive).

For the compound `COc1cccc(C(CC(=O)NCCN2CCOCC2)NS(=O)(=O)c2ccc(C)cc2)c1OC` (stereo unspecified), the activation was 0.5% (inactive). For `CCOCC(=O)NCc1ccc2c(c1)cc(C)n2C` the value was 0.7% (inactive). For `CCNc1nc(NCC)nc(N(C)n2cnnc2)n1`, the activation was 1.1% (inactive).

`CC(C)(C)OC(=O)c1c(N)n(CCCN2CCCC2=O)c2nc3ccccc3nc12`: the activation is 2.2% (inactive). For `CC(C)OC(=O)CN1C(=O)c2ccccc2C1=O` the value was 0.5% (inactive); for `CC1(C)Cc2ccccc2-c2nnc(-c3cccc(O)c3)n21`, 0.2% (inactive).

Take `CCOC(=O)Cn1c2c(c(-c3ccccc3OC)cc1=O)CCCC2`: the activation is -0.4% (inactive).

For the compound `CCOc1cc(NC(=O)c2ccco2)c(OCC)cc1NC(=O)COc1ccccc1`, the activation was 9.5% (active).

For `C[C@@H](Nc1nc(-c2ccccc2)nc2c1oc1ccccc12)C(=O)O`, the activation was -0.7% (inactive).

With `CC1CN(C2CCCCC2)c2nc3c(c(=O)n(C)c(=O)n3C)n2C1` (stereo unspecified), the activation was -0.2% (inactive). In the case of `Cc1ccccc1NC(=O)c1cnn(-c2ccccc2)c1NC(=O)c1ccco1`, the activation is 0.5% (inactive). For `O=S(=O)(c1ccc(OCC(O)CN2CCN(c3ccccc3Cl)CC2)cc1)N1CCOCC1` (stereo unspecified) the value was 1.6% (inactive); for `Cc1ccc(C(=O)COc2cccc(NC(=O)c3ccco3)c2)cc1`, 0.2% (inactive). As to `Cc1cc(C(=O)OCC(=O)c2c(N)n(C)c(=O)n(C)c2=O)c(C)o1`, the activation was 0.7% (inactive). With `CCCC1C(c2ccccc2)C(C#N)(C#N)C2(C#N)CC1(N)NC2=O` (stereo unspecified), the activation is 0.5% (inactive). Consider `CCOC(=O)CSc1nc2sc3c(c2c(=O)[nH]1)CC(C)(C)OC3`, for which the activation is -0.1% (inactive).

With `O=C(c1ccc2c(c1)C(=O)N(c1ccc(Cl)cc1)C2=O)N1CCN(c2ccccn2)CC1`, the activation is 0.4% (inactive). The figure for `COC(=O)c1ccc(CSc2nc3ccccc3c(=O)n2-c2cccc(OC)c2)o1` is 1.3% (inactive). Turning to `Cn1c(C(=O)NCCCN2CCN(c3cccc(Cl)c3)CC2)cc2c(=O)n(C)c3ccccc3c21`, the activation was 14.6% (active). Regarding `CN(C)c1ccnc2sc3c(=O)n(Cc4ccccc4)cnc3c12`, the activation is 0.2% (inactive). For `CC1Cc2ccccc2N1C(=O)Cn1cnc2ccccc2c1=O` (stereo unspecified) the value was -0.8% (inactive); for `O=c1nc(N2CCOCC2)nc2n1CCO2`, 0.6% (inactive); for `Cc1nc(NC(CC(C)C)C(=O)O)c2nc(C)oc2n1` (stereo unspecified), -1.1% (inactive). For the compound `COCCCNC(=O)COc1cc(C)c(Cl)c(C)c1`, the activation is -0.3% (inactive). In the case of `Cc1ccc2nc(-c3ccc(SCC(=O)Nc4cc(C)on4)nc3)[nH]c2c1`, the activation is -0.4% (inactive). With `O=C(Nc1nnc(-c2ccc(Cl)cc2)o1)c1ccccc1Br`, the activation is -0.9% (inactive).

As to `CCCCn1nnnc1NCc1cc(OC)c(OC)c(OC)c1`, the activation was -0.7% (inactive).

`COc1cccc2cc(C(C)N(CCCN3CCOCC3)C(=O)Nc3ccc(Cl)cc3)oc12` (stereo unspecified): the activation is 15.9% (active). With `CCn1c(Cc2ccccc2)nnc1SCc1nc2ccccc2c(=O)[nH]1`, the activation is -0.1% (inactive).

Consider `O=C(O)CC(Cn1cnnn1)c1ccccc1` (stereo unspecified), for which the activation was 1.2% (inactive). As for `CCOc1ccccc1/C=c1\sc2nc(-c3ccco3)nn2c1=O`, the activation was 0.9% (inactive).

Consider `COc1ccc(S(=O)(=O)Nc2ccc3c(c2)OCO3)cc1Cl`, for which the activation is -1.3% (inactive). `CCCN(c1ccc(C(C)C)cc1)S(=O)(=O)c1c(C)[nH]c(=O)[nH]c1=O`: the activation was -0.3% (inactive). As for `Cc1ccc(-n2nc3c(c2NC(=O)c2ccc4c(c2)OCO4)CSC3)c(C)c1`, the activation was -0.1% (inactive). Take `CN(C(=O)C1CCOC1)c1nnc(-c2cccnc2)s1` (stereo unspecified): the activation was -1.1% (inactive). `CCOC(=O)CCc1c(C)c(C#N)c2[nH]c3ccccc3n2c1=O`: the activation is -0.2% (inactive). The figure for `CC(C)Cn1c(N)c(C(=O)NCc2cccs2)c2nc3ccccc3nc21` is 18.4% (active); for `O=C(Nc1c(Cl)cccc1Cl)C1CCC1` it is 0.5% (inactive).

For `CN1CCN(CCCNC(=O)c2cc3c(=O)oc4ccccc4c3s2)CC1`, the activation was 14.9% (active).

On to `O=C(NC(Cc1ccccc1)C(=O)N1CCCC1C(=O)O)c1ccccc1` (stereo not drawn) (Bz-Phe-Pro-OH; configuration not given here), for which the activation is -0.4% (inactive).

With `CC(=O)c1cccc(NC(=O)N2CCCC2C(=O)NCCC(C)C)c1` (stereo unspecified), the activation is -0.1% (inactive). Take `O=C1NC(c2ccncc2)Nc2sc3c(c21)CCCC3` (stereo unspecified): the activation is 0.1% (inactive). On to `Cc1nc2ccc(NC(=O)N3CCC(c4ccccc4)C3)cc2nc1C` (stereo unspecified), for which the activation is -0.6% (inactive).

Regarding `CCOC(=O)c1cc2c(n(-c3ccc(C)cc3)c1=O)CCCC2=O`, the activation was 0.8% (inactive). For `O=C(Nc1c(-c2ccccc2)nc2c(Br)cc(Br)cn12)c1ccco1` the value was -0.3% (inactive); for `NC(=S)c1ccc(C(N)=S)o1`, 0% (inactive). On to `Cc1ccc(-c2cc(C(F)(F)F)n3nc(C(=O)N4CCCC4)cc3n2)cc1`, for which the activation is 0.8% (inactive). For `O=C(/C(=N\O)n1cncn1)c1ccc(Br)cc1Br` the value was 0.1% (inactive); for `COc1ccccc1C(=O)N1CCN=C1SCc1cccnc1`, -0.4% (inactive). Turning to `CC(C)Cn1c(CCC(=O)O)ccc1-c1cccs1`, the activation is 0.6% (inactive). Take `Cc1cccc(N2CCN(Cc3c(C)n(C)n(-c4ccccc4)c3=O)CC2)c1C`: the activation was 41.4% (active).

Regarding `CCOc1c(OC)cc(C2C(C#N)=C(N)Oc3n[nH]c(-c4ccncc4)c32)cc1OC` (stereo unspecified), the activation is 0.7% (inactive). On to `CC1CCCC(C)N1CCCNC(=O)c1cc2c(=O)n(C)c3ccccc3c2n1C` (stereo unspecified), for which the activation is 0.8% (inactive).
